Compound activity as filed in PubChem.
aSyn yeast inh = qHTS of alpha-syn Inhibitors; Yeast expressing alpha-synuclein, growth rescue, BacTiter-Glo, 24 h; Potency, µM (titrated, usually from 46.1 µM), hits mostly activators; 370,000 compounds, 0.14% hits; AID 652106, 2013; note: nearly all actives have a fitted effect of over 65% in size
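Rescue of yeast growth: cells expressing toxic alpha-synuclein, induced in galactose at OD600 0.02, incubated with compound 24 h at 30 C. ATP luminescence quantified growth; inhibitors of toxicity appear as activators.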
FUS suppressor = qHTS for Suppressors of FUS Proteinopathy: Primary screen using FUS-linked yeast assay; Potency, µM (top dose mostly 76.6 µM), hits mostly activators; 390,000 compounds, 0.24% hits; S. cerevisiae FUS-expressing, growth rescue, OD600, 24 h; AID 1347120, 2019; note: nearly all actives have a fitted effect of over 55% in size
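Galactose (2%) drives FUS expression in yeast precultured in raffinose; seeding density OD 0.005. Test compounds incubated 24hr at 30C and 99% humidity before absorbance at 600 nm was measured.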
TDP43 rescue = qHTS of TDP-43 Inhibitors; Potency, µM (doses to about 46.1 µM), hits mostly activators; 410,000 compounds, 1.8% hits; TDP-43 expressing yeast growth rescue, BacTiter-Glo, 24 h; note: nearly all actives have a fitted effect of over 50% in size
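Luminescence from BacTiter-Glo reports growth of TDP-43-expressing yeast after 24 hr at 30 deg C with compound. Cells were raffinose-pregrown to mid-log, then seeded in galactose medium at OD600=0.02.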
Abeta yeast res = qHTS for compounds that reverse cellular toxicity of Amyloid beta (A-beta) peptide in yeast: Primary Screen | yeast expressing A-beta42, growth rescue, OD600, 48 h; response scale: 0% DMSO, 100% iron-clioquinol control | Potency, µM (highest dose often 46.1 µM), actives largely listed as activators | 410,000 compounds, 0.063% hits | AID 1347071, 2019; note: nearly all actives have a fitted effect of over 55% in size
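Growth rescue measured by 600 nm absorbance after 48 h yeast culture at 30 C with compound. Values normalized between DMSO and an equimolar ferric chloride plus clioquinol control.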
Large screens that a line does not name were inactive. This is a sample that favours compounds with a hit; in the whole collection about 2.1% have one here. Calls come from the whole dose curve; as a rule, active = well fitted curve in the direction sought with a large enough effect; inconclusive = small, poorly fitted or top-dose-only effect, or another doubt; inactive = no such curve, though single readings can be large; an effect the other way counts as inactive or inconclusive.

CCc1cccc(N=c2c([N+](=O)[O-])nn(-c3ccc(Cl)cc3)n2O)c1	TDP43 rescue 7.9µM
OC[C@@H]1CN(Cc2ccc(F)cc2)C[C@H](n2cnc3c(N4CCN(c5ccccc5)CC4)ncnc32)O1	aSyn yeast inh inconclusive, FUS suppressor inconclusive
Clc1cccc(Nc2nc(-c3ccncc3)cs2)c1	TDP43 rescue 12.6µM
COc1ccc(OC)c2sc(N3CCN(C(=O)c4ccco4)CC3)nc12	none (no result: aSyn yeast inh)
O=C(O/N=C1\CCCc2ccccc21)c1cccc(Cl)c1	TDP43 rescue 5µM
Fc1ccc(COc2ccc(C(=S)N3CCCC3)cc2)cc1	TDP43 rescue 12.6µM, Abeta yeast res inconclusive
CC1(C)Cc2c(sc3nnn(CC(=O)Nc4ccccc4)c(=O)c23)CO1	none
Clc1cccc(CSc2ncnc3sc4c(c23)CCCC4)c1	none (no result: aSyn yeast inh, TDP43 rescue, Abeta yeast res)
CCCCC(Sc1ccc2nnc(-c3ccccn3)n2n1)C(=O)O (stereo not given)	none (no result: FUS suppressor, TDP43 rescue, Abeta yeast res)
Cc1sc2nc(COC(=O)CNC(=O)c3ccccc3Cl)[nH]c(=O)c2c1C	none (no result: aSyn yeast inh, TDP43 rescue, Abeta yeast res)
CC12CCC(=O)C=C1CCC1C2CCC2(C)C(c3csc(N)n3)CCC12 (stereo not given)	aSyn yeast inh 18µM, FUS suppressor inconclusive
CC(C)(C)NC(=O)C(c1cc2ccccc2o1)n1c(=O)c(-c2cc3ccccc3[nH]2)nc2ccccc21 (stereo not given)	aSyn yeast inh 8.9µM, FUS suppressor inconclusive, Abeta yeast res inconclusive
O=c1sc(Nc2ccccc2)nc2ccsc12	TDP43 rescue 17.8µM
O=C(CSc1cccc[n+]1[O-])c1cc(Cl)ccc1Cl	TDP43 rescue 11µM, Abeta yeast res inconclusive
CC(=O)Nc1ccc(Nc2nc3ccc(C)cc3n3nnnc23)cc1	none (no result: aSyn yeast inh)
Cc1ccc(Cl)cc1-n1ncc2c(NCCC3=CCCCC3)ncnc21	FUS suppressor inconclusive, TDP43 rescue 35.5µM (no result: aSyn yeast inh)
O=C(Nc1cccnc1Cl)C1CCCN(c2ncnc3c2nc2n3CCCCC2)C1 (stereo not given)	none
CCOC(=O)C1CCC(CN(Cc2cccc(Br)c2)S(=O)(=O)c2ccc(Cl)cc2)CC1 (stereo not given)	none (no result: aSyn yeast inh)
Cc1ccc(-c2noc(C3CCCN(C(=O)c4c(F)cccc4F)C3)n2)cc1 (stereo not given)	none
CC(=O)Nc1ccc(NC(=O)C2Cc3c(-c4ccco4)ccnc3O2)cc1 (stereo not given)	none
Cc1ccc(Cl)cc1-n1ncc2c(NCCc3ccccc3)ncnc21	TDP43 rescue 22.4µM (no result: aSyn yeast inh)
CCC(C)(C)C(=O)O[C@H]1C[C@@H](C)C=C2C=C[C@H](C)[C@H](CC[C@@H]3C[C@@H](O)CC(=O)O3)[C@H]21	TDP43 rescue 14µM
COc1ccc(-c2nc3ccc(NC(=O)CO)cc3c(=O)n2Cc2cccc(Cl)c2)cc1COc1ccc(NC(C)=O)cc1	none (no result: FUS suppressor, TDP43 rescue, Abeta yeast res)
O=c1cc(N2CCN(c3ccc(F)cc3)CC2)[nH]c(=O)n1-c1cccc(Br)c1	none (no result: aSyn yeast inh)
CC(=O)/C(CN1CCCCC1)=N\O	none
COc1ccccc1-c1nnc(SC/C(O)=C(\C#N)c2nc3ccccc3[nH]2)n1C1CCCCC1	FUS suppressor 28µM
CCOC(=O)C1CCN(c2ncnc3c2[nH]c2cccc(OC)c23)CC1	FUS suppressor 22.4µM
O=C(O)c1cccnc1C(=O)N1CCc2c([nH]c3ccccc23)C1C(F)(F)F (stereo not given)	none
CC1=C(C(=O)N(C(C)C)C(C)C)CC(CC(=O)NCC2CCCCC2)C(=O)N1Cc1ccc(C(C)(C)C)cc1 (stereo not given)	FUS suppressor inconclusive, TDP43 rescue 37.2µM (no result: aSyn yeast inh, Abeta yeast res)
O=C(Nc1ccc(F)cc1)c1ccc2ncsc2c1	TDP43 rescue 25µM
Cc1ccc(Cl)cc1-n1ncc2c(NCCCc3ccccc3)ncnc21	TDP43 rescue inconclusive (no result: aSyn yeast inh)
COc1ccc(-c2cnc(C)o2)cc1S(=O)(=O)Nc1ccc(OC(F)(F)F)cc1	TDP43 rescue 22µM (no result: aSyn yeast inh)
